Experimental data from PubChem BioAssay (Tox21).
Results filed as inconclusive are left out. The source made the active and inactive calls. Unless noted, the call rests on the fitted dose curve; in most records, active means well fitted curve in the direction sought with a large enough effect in the repeat runs; inconclusive means weak or mixed curves; inactive means no such curve, though single readings can be large; an effect the other way counts as inactive or inconclusive.

Key:
[1] = qHTS RealTime-Glo MT Cell Viability Assay in HEK293 cells - 8 hour (AID 1224887); further: top concentration of the series differs between compounds; nearly all actives have a fitted effect of over 50% in size
How it was run: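 Nonlytic bioluminescent viability monitoring. HEK293 at 600 cells/well with reagent; 5 h settle; compound transfer by pintool; plates held at 37 C and read at set time points.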

[2] = A CellTox Green Cytotoxicity Assay to monitor cytotoxicity in HEK293 cells - 16 hour (AID 1224888); further: nearly all actives have a fitted effect of over 35% in size; further: potency means the concentration at half of the fitted maximal effect
How it was run: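 Cytotoxicity was tracked continuously in HEK293 cells by a DNA-binding dye excluded from viable cells. Compounds were transferred in DMSO 5 h after seeding; fluorescence was recorded at intervals up to 40 h.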

[3] = qHTS RealTime-Glo MT Cell Viability Assay in HepG2 cells - 0 hour (AID 1224889); further: nearly all actives have a fitted effect of over 50% in size
How it was run: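 Tox21 10K library screened in qHTS format on HepG2 cells carrying RealTime-Glo reagents. Compounds were added after a 5 h preincubation, and the luminescent signal from continuous culture was measured repeatedly during 40 h treatment.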

[4] = A CellTox Green Cytotoxicity Assay to monitor cytotoxicity in HepG2 cells - 8 hour (AID 1224890); further: nearly all actives have a fitted effect of over 45% in size; further: potency means the concentration at half of the fitted maximal effect
How it was run: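 Real-time, homogeneous cytotoxicity readout: dead-cell DNA staining by CellTox Green in HepG2 monolayers, fluorescence measured at timed intervals up to 40 h of continuous compound exposure.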

[5] = qHTS assay to identify small molecule antagonists of the estrogen receptor alpha (ER-alpha) signaling pathway using the BG1 cell line in the presence of 0.1 nM 17-beta-estradiol - cell viability counter screen (AID 1259241); further: nearly all actives have a fitted effect of over 40% in size
How it was run: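 Viability in VM7Luc4E2 cells after 22 hr compound exposure under 0.1 nM 17beta-estradiol stimulation, by CellTiter-Fluor.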

[6] = qHTS assay to identify small molecule antagonists of the androgen receptor (AR) signaling pathway using the MDA cell line in the presence of 0.5 nM R1881 - cell viability counter screen (AID 1259242); further: nearly all actives have a fitted effect of over 45% in size
How it was run: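 Cytotoxicity toward MDA-kb2 cells is measured by CellTiter-Fluor live-cell protease fluorescence after 16 hr compound exposure at 37C in the presence of 0.5 nM R1881 stimulator.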

[7] = target: Estrogen receptor (Homo sapiens) (UniProt P03372); test: qHTS assay to identify small molecule antagonists of the estrogen receptor alpha (ER-alpha) signaling pathway using the BG1 cell line in the presence of 0.1 nM 17-beta-estradiol (AID 1259244); further: nearly all actives have a fitted effect of over 50% in size
Estrogen receptor (Homo sapiens), sequence (P03372 whole entry, looked up): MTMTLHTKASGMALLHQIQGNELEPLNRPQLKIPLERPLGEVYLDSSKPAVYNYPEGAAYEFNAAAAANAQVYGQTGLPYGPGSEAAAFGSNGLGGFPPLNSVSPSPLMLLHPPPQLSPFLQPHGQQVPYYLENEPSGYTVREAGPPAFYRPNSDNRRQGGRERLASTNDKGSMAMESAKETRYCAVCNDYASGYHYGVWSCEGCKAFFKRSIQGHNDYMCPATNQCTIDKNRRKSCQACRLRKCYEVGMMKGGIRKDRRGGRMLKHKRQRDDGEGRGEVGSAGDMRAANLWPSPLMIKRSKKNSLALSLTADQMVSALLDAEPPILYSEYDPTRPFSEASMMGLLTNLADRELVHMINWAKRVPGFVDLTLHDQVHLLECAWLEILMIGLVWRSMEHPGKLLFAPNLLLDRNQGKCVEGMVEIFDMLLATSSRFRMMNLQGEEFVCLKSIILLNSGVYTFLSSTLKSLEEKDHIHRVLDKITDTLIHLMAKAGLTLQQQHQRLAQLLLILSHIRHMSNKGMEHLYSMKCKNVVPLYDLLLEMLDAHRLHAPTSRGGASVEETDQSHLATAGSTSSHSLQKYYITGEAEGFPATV
How it was run: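 After 5 days in hormone-depleted medium (charcoal-stripped serum, no phenol red), VM7Luc4E2 cells were seeded, incubated 24 h, then co-treated with compound and 0.1 nM (final) estradiol for 22 h before luminescence detection.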

[8] = qHTS assay to identify small molecule HDAC inhibitors (AID 1259364); further: top concentration of the series differs between compounds; nearly all actives have a fitted effect of over 45% in size
How it was run: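 Homogeneous cell-based luminescent assay of endogenous class I/II HDAC activity; HCT-116 cells, 2 h compound exposure, 30 min HDAC-Glo development at RT.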

[9] = qHTS assay to identify small molecule phospholipidosis (PLD) inducers (AID 1259344; active means well fitted curve in the direction sought with a large enough effect; an effect the other way counts as inactive or inconclusive)
How it was run: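 HepG2 cells grown on collagen I take up LipidTOX Red while exposed to compound for 24 h; after fixation they are imaged at 20x and pit metrics are extracted.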

Measured: Potency

C=CCOC(=O)CCCCCCCC
not listed: [9]
inactive: all other assays above

c1coc(Cn2cccc2)c1
not listed: [9]
inactive: all other assays above

CCCCc1ccc(Cl)cc1
not listed: [9]
inactive: all other assays above

C/C=C(\C)C(=O)OC/C=C(\C)CCC=C(C)C
not listed: [8] | [9]
inactive: all other assays above

C[n+]1ccccc1/C=N/O
not listed: [8]
inactive: all other assays above

CO/N=C(\C(=O)O)c1csc(NC(=O)CCl)n1
not listed: [9]
inactive: all other assays above

CCc1ccc(CC)cc1
not listed: [9]
inactive: all other assays above

Nc1ccc(C(=O)NCC(=O)O)cc1
inactive: all assays above

CCCCN(CCCC)CCCCCCN(CCCC)CCCC
not listed: [9]
inactive: all other assays above

CC1(C)S[C@@H]2[C@H](NC(=O)Cc3ccccc3)C(=O)N2[C@H]1C(=O)O (tested in a mixture with another compound)
inactive: all assays above

Cc1ccc(O)c([N+](=O)[O-])c1
not listed: [9]
inactive: all other assays above

COC(=O)N/N=C/c1c[n+]([O-])c2ccccc2[n+]1[O-]
active: [2] 21.3 µM | [4] 26.8 µM
inactive: all other assays above

O=C(O)/C=C(\CC(=O)O)C(=O)O
inactive: all assays above
